Experimental data as given in PubChem BioAssay AID651636 (Sanford-Burnham Center for Chemical Genomics, 2012).
The campaign covered roughly 360,000 compounds. About 3,000 (0.83%) were called active. Many of the other results were omitted from the sample, so actives are more common in it than they were. A number with no mark means an inactive call. Rule as the data show it: active = inhibition above about 38%; inactive = the rest.

molecular target: G-protein coupled receptor 183 (Homo sapiens) (UniProt P32249); experiment: blockers of oxysterol-driven EBI2 arrestin signaling – cell-based, luminescence, 7a,25-OHC stimulation, uHTS, primary screen (AID 651636); conditions: EBI2 beta-arrestin recruitment, 7a,25-OHC stimulated, at 5 µM, stronger effect = higher value;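 also: enzyme fragment complementation signal reports receptor beta-arrestin coupling in cells; 0% = agonist plus DMSO wells and 100% = wells without agonist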
Sequence (P32249 whole entry, looked up, the tested form may be a part): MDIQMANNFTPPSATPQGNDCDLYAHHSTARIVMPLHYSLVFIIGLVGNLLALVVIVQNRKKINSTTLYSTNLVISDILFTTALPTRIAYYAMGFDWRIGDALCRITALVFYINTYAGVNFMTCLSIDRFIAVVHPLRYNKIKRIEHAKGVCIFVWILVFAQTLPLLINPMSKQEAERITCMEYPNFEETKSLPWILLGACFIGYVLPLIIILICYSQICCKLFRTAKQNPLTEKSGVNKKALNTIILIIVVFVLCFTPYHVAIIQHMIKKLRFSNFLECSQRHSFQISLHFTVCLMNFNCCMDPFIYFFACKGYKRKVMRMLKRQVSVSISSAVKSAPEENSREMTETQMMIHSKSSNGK

Row | Structure (SMILES) | inhibition
1 | Cc1cc(C)c2c(=O)n3c(nc2c1)C(CC(C)C)NC(=O)c1cc2ccccc2cc1-3 (configuration not stated) | 77.3% (active)
2 | CC1CN(C(=S)Nc2cccc(F)c2)CC(C)O1 (configuration not stated) | -5.04%
3 | COc1ccc(C(=O)NC2CCN(C(=O)Nc3ccc(F)cc3)CC2)cc1 | -4.2%
4 | CN(Cc1ccc(F)cc1)C(=O)COc1ccc2ccccc2c1 | 93.1% (active)
5 | O=C(Nc1ncc2c(n1)CC(c1ccco1)CC2=O)c1ccc(Cl)cc1 (configuration not stated) | 41.8% (active)
6 | CC(=O)c1ccc(OCC(=O)N(C)C2CCS(=O)(=O)C2)cc1 (configuration not stated) | -3.69%
7 | CSCCC(C(=O)NC1=NCCS1)N1C(=O)c2ccccc2C1=O (configuration not stated) | 1.85%
8 | COc1ccc2c(c1)C(=O)Nc1cc(Cl)ccc1N2 | 10.9%
9 | CN(CC(=O)Nc1ccc(Cl)cc1)C(=O)CNC(=O)c1ccc2ccccc2c1 | 2.02%
10 | CCNC(=O)COc1cc(C)c(Br)c(C)c1 | -7.22%
11 | Cc1cc(C)cc(N(CC(=O)NCCSCc2ccco2)S(C)(=O)=O)c1 | 3.14%
12 | CCOC(=O)N1CCN(C(=O)CSc2nc(C)nc3c2c(=O)n(C)c(=O)n3C)CC1 | -7.04%
13 | CC1(C(=O)NCc2ccccc2)CSCC(=O)N1CCCn1ccnc1 (configuration not stated) | 4.35%
14 | CCOc1ccc(CCN2C(=O)C(=O)N([C@@H](CC(C)C)CN3CCC[C@H]3CN3C(=O)C(=O)NC[C@@H]3Cc3ccccc3)C[C@@H]2CC(C)C)cc1 | -13.2%
15 | COC1=CC(=O)OC(C)(c2ccccc2)C1 (configuration not stated) | -4.31%
16 | Cc1ccc(OCC(=O)N2CCN(S(=O)(=O)c3ccc(Cl)s3)CC2)cc1C | 90% (active)
17 | CN1CCN(C(=O)Cn2c(C(F)(F)F)nc3ccccc32)CC1 | -3.36%
18 | CCN(CCCNC(=O)CSc1cc(=O)n(C)c2cc(Cl)ccc12)Cc1ccccc1 | 8.14%
19 | Cc1c(Br)ccc(NC(=O)COc2ccccc2C(N)=O)c1C | -2.44%
20 | CC(C)(C)c1cc(CN2CCN(CCC#N)CC2)cc(C(C)(C)C)c1O | 1.34%
21 | CC(NC(=O)C1CCCN(S(=O)(=O)c2ccc(-n3cnnn3)cc2)C1)c1ccc(F)cc1 (configuration not stated) | -4.68%
22 | COc1ccc(-c2cc(NC=O)c3ncc(-c4cccc(C(=O)N(C)C)c4)n3c2)c(OC)c1 | 52% (active)
23 | CC(C)C(c1nnnn1C1CCCC1)N1CCN(c2ccccc2F)CC1 (configuration not stated) | 11.7%
24 | O=C(O)C1=C(C(=O)O)C2CCC1C2 | 6.95%

Row | Structure (SMILES) | inhibition
25 | COC(=O)N/N=C/c1c[n+]([O-])c2ccccc2[n+]1[O-] | -1.98%
26 | O=C(NCCN1C(=O)S/C(=C\c2cccnc2)C1=O)c1ccc(S(=O)(=O)N2CCCC2)cc1 | -1.14%
27 | CCCCC[C@H](C)N1C[C@@H](COCc2ccccc2)Oc2cc(N3CC[C@@H](N(C)C)C3)ccc2S1(=O)=O | 1.65%
28 | O=C(c1cc(=O)c2ccccc2o1)N1CCN(c2ccccc2)CC1 | 48.1% (active)
29 | O=C(CN1CCN(S(=O)(=O)c2ccc(Cl)s2)CC1)NCc1ccc(Cl)cc1 | 15.5%
30 | CCC(c1nnc(SCC(=O)NNC(=O)c2ccccc2)n1Cc1ccccc1)N(C)C (configuration not stated) | 72.7% (active)
31 | O=C(CN1CCOCC1)Nc1c2c(nc3c1CCC3)CCC2 | 7.47%
32 | COc1ccc(OCc2cc(C(=O)N3CCCC3)no2)c2ccccc12 | -12.2%
33 | COc1ccc(N2CCN(Cc3ccc(Br)s3)CC2)cc1 | -1.05%
34 | CCN(CC)c1ccc(/C=N/Nc2nc(C)cc(C)n2)c(O)c1 | 42.4% (active)
35 | CC[C@@H]1Cc2cc(O)ccc2C2=C1c1ccc(O)cc1C[C@H]2CC | 49.4% (active)
36 | O=C(Nc1cccc(S(=O)(=O)NC2=NCCC2)c1)C1CCCCC1 | -4.45%
37 | O=C(CCNS(=O)(=O)c1ccccc1)NCCSc1ccc(Br)cc1 | 51.2% (active)
38 | CCCC(C(=O)N1CCOCC1)N1C(=O)C2C3C=CC(C3)C2C1=O (configuration not stated) | -18.5%
39 | O=C(CSc1ccccn1)N1CCN(S(=O)(=O)c2ccc(Cl)cc2)CC1 | 1.72%
40 | CSCCC(c1nnnn1Cc1ccccc1)N1CCN(C/C=C/c2ccccc2)CC1 (configuration not stated) | 19.1%
41 | O=C(O/N=C(/c1ccccc1)c1ccncc1)c1ccccc1[N+](=O)[O-] | -3.57%
42 | Cn1c(SCC(=O)OC2CCCCC2)nnc1-c1ccc(S(=O)(=O)N2CCCC2)cc1 | 0.352%
43 | CC1=NNC(=O)C1Cc1c(Cl)cccc1Cl (configuration not stated) | 9.3%
44 | CCOC(=O)N1CCN(C(=O)COC(=O)c2cccc(S(C)(=O)=O)c2)CC1 | -8.93%
45 | C/C(=N/NC(=O)c1ccc(Br)o1)c1ccc(C)o1 | -2.5%
46 | CC(=O)c1ccc(S(=O)(=O)N2CCN(c3nc4c(C)c(C)ccc4cc3C#N)CC2)cc1 | 15.8%
47 | ONC(=Nc1ccc(Cl)cc1)c1ccccc1Cl | -0.13%
